Hits are enriched below; roughly 32% of the tested compounds scored in any of these assays.
CYP2C19 act: increases human CYP2C19 enzyme activity. AID 1025. 96,000 tested, under 10 active. P33261. recombinant CYP2C19, luciferin-H EGE luminescence; active compounds read high; 0 = fully inhibited enzyme, 1 = untreated enzyme. activation factor at 5 µM;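 active = activation factor of at least 2 at 5 µM in the primary screen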;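 note: 0 = wells with 2.5 mM tranylcypromine and 1 = vehicle-only wells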
PostGolgi ctrl: inhibits growth of the yeast control strain | efflux-deficient yeast background strain, growth absorbance A615, 16 h | inhibition, % at 10 µM | 98,000 tested, 5% active | AID 738
PostGolgi yeast: growth inhibition of a yeast mutant, post-Golgi transport screen; post-Golgi transport phenotypic cell assay; inhibition, % at 10 µM; 98,000 tested, 0.9% active;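 note: yeast cells grown in 1536-well plates; yeast grown about 18 h at 30C before absorbance read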
CYP2C9 inh: human CYP2C9 inhibition; CYP2C9 Supersomes, luciferin-H conversion, luminescence; inhibition, % at 5 µM; 96,000 tested, 20% active; AID 777;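 active = blocking of liver enzyme CYP2C9 beyond about 50% at 5 µM, limit read from the data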
Target sequence (P11712 whole entry, looked up): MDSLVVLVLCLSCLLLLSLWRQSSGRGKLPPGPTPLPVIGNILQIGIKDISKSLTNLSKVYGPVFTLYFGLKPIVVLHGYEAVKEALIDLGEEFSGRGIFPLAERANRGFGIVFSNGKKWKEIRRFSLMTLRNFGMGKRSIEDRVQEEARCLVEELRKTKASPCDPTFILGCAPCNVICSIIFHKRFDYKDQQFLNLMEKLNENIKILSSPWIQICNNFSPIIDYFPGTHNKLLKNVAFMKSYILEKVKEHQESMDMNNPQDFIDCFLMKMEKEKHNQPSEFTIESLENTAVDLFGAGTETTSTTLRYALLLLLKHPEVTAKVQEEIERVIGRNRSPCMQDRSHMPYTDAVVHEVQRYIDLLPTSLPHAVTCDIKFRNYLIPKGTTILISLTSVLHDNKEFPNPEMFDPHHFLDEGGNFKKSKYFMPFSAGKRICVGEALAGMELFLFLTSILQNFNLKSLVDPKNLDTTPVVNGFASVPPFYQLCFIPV
CYP2C9 act: increases human cytochrome P450 2C9 activity; P11712; recombinant CYP2C9, luciferin-H conversion, luminescence; active compounds read high; factor 1 = untreated enzyme, 0 = blocked; activation factor at 5 µM; 96,000 tested, 1.4% active; AID 1024;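 active = activation factor of 2 or more for CYP2C9 at a 5 µM dose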;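 note: 0 = sulfaphenazole-blocked wells and 1 = vehicle-only wells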
CYP2C19 inh: blocks human cytochrome P450 2C19; P33261; CYP2C19 Supersomes, luciferin-H EGE luminescence, 30 min; inhibition, % at 5 µM; 96,000 tested, 21% active;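 active = CYP2C19 inhibition above a set limit at 5 µM in the primary screen, cut at about 50% in these data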;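 note: plate controls were negative control wells for no effect and 2.5 mM tranylcypromine positive control for full effect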
The depositor's hits bear a star; . = no result shown. Cut-off read from the data, not from the text of the source, unless noted: active = inhibition above about 30%; inactive = the rest.

SMILES	CYP2C19 act	PostGolgi ctrl	PostGolgi yeast	CYP2C9 inh	CYP2C9 act	CYP2C19 inh
COCCCN1CCN(c2nnc3n2-c2sc(Br)cc2C(c2ccccc2Cl)=NC3)CC1	0.6	14	-2	27	0.7	44
CCOC(=O)c1cc(C)n(CCc2cnc[nH]2)c1C	0	-2	3	99*	0	100*
CCOP(=S)(OCC)SCC(=O)NC(C)(CC)C(=O)O (configuration not stated)	1.1	-7	-1	84*	0.2	-15
COCCCn1c(N)c(C(=O)Nc2sc3c(c2C(=O)OC)CCCC3)c2nc3ccccc3nc21	1	2	10	12	0.9	4
CC(C)CCP(=O)(O)c1ccccc1	1	4	-8	20	0.8	4
CCC(=NCc1ccc2c(c1)OCO2)c1c(O)n(C)c(=O)n(C)c1=O	0.7	12	-2	62*	0.4	29
N=C1C(c2ccccc2)=C(O)CN1Cc1ccco1	1.1	-4	-4	-1	1	-7
Cc1ccc(Cn2nnnc2CN2CCC(n3nnc4cc(C)ccc43)CC2)cc1	0.1	29	-3	96*	0	91*
CN(Cc1ccccc1)Cc1ccccc1OC(=O)N(C)C	0.5	6	11	-6	1.1	54*
O=c1[nH]c(=O)n(CCC2=CCCCC2)c(O)c1C=NCCN1CCNCC1	1	10	0	24	0.8	3
CC(O)(CS(=O)(=O)c1cccc(C(F)(F)F)c1)C(=O)Nc1cccc(C(F)(F)F)c1 (configuration not stated)	0.5	6	0	-90	1.9	51*
COc1cccc(CN2CCCCC2c2cccnc2)c1 (configuration not stated)	0.6	1	-3	18	0.8	38
O=C(Cc1ccccc1)Oc1ccc(N2C(=O)CCC2=O)cc1	1	18	-8	10	0.9	3
CCN(c1ccc(C(O)(C(=O)OC)C(F)(F)F)cc1)S(=O)(=O)c1ccccc1 (configuration not stated)	0	-5	4	79*	0.2	95*
CCSc1cc(C2C(C#N)=C(N)Oc3n[nH]c(C)c32)c(C)o1 (configuration not stated)	0.1	17	-6	67*	0.3	92*
CCOC(=O)c1c(C)[nH]c(C(=O)C(Cc2ccccc2)N(C)C)c1C (configuration not stated)	0.6	13	10	84*	0.2	37
CC1CN(C)C(C)(C)CC1(O)c1ccccc1 (configuration not stated)	1	1	0	-23	1.2	-5
COc1ccccc1N1CCN(Cc2cccc(OC)c2O)CC1	0.5	2	-1	3	1	52*
O=C(COc1ccc(Br)cc1)N1CCN(Cc2ccncc2)CC1	0.2	2	-1	63*	0.4	83*
COc1cc(OC)c(OC)cc1CNC(C)C(O)c1ccccc1 (configuration not stated)	0.3	1	1	-16	1.2	67*
Cc1nc2cc(F)ccc2n1C1CCN(Cc2nnnn2CCc2ccccc2)CC1	0.4	2	2	62*	0.4	62*
ClC1=CCC2CN(CCN3CCCCC3)CC2C1 (configuration not stated)	0.9	.	.	-2	1	13
N#Cc1ccccc1Cn1cc(C(=O)C2CC2)c2ccccc21	0.7	5	-7	17	0.8	31
NCC(CC(=O)O)c1ccc(Cl)cc1 (configuration not stated)	1.1	-6	5	-15	1.2	-14
OC(c1ccc(F)cc1)C(c1ccccc1)N1CCOCC1 (configuration not stated)	0.8	2	-4	31	0.7	25
SMILES	CYP2C19 act	PostGolgi ctrl	PostGolgi yeast	CYP2C9 inh	CYP2C9 act	CYP2C19 inh
CCCCn1c(O)c(C(CC)=NCc2cc(OC)cc(OC)c2)c(=O)[nH]c1=O	0.1	11	-5	94*	0.1	87*
CCCCn1c(O)c(C(C)=NCCc2ccccc2)c(=O)[nH]c1=O	0.6	31*	1	69*	0.3	38
CCC(=NCc1ccco1)c1c(O)n(-c2ccccc2)c(=O)[nH]c1=O	0.5	-1	0	8	0.9	54*
CN(C)CCOC(=O)c1cn(Cc2ccccc2)c2ccccc12	0.8	2	-9	13	0.9	23
O=C(O)c1nonc1-c1nonc1C(=O)O	1	0	-4	0	1	3
O=C(C1CCC(=O)N1Cc1ccccc1Cl)N1CCC2(CC1)OCCO2 (configuration not stated)	0.9	4	-2	13	0.9	10
Cc1nn(C2CCOC(C)(C)C2)c2c1C(c1ccc(OC(C)C)cc1)SCC(=O)N2 (configuration not stated)	1.1	-6	-4	-1	1	-8
CSCCC(N=Cc1c(O)n(-c2ccc(Br)cc2)c(=O)[nH]c1=O)C(=O)OC(C)(C)C (configuration not stated)	1	3	-3	-56	1.6	-2
COc1ccc(CCNCc2ccc(SC)cc2)cc1	0.2	4	1	-3	1	81*
COc1ccc(C2SCC(=O)Nc3c2c(=O)[nH]n3C2CCCCC2)cc1 (configuration not stated)	1.1	7	-9	-7	1.1	-12
O=C(CNC(=O)OCc1ccccc1)Nc1ccc(Br)cc1C(=O)c1ccccc1	0.7	37*	-3	13	0.9	31
O=C1NC(=O)C2(Cc3ccccc3N3CCCC32)C(=O)N1Cc1ccccc1 (configuration not stated)	0.7	5	2	12	0.9	34
CC1(C)CC(=O)C(C=NCCN2CCN(C(=O)Cc3ccc(Cl)cc3)CC2)=C(O)C1	0.1	-5	6	63*	0.4	90*
CCOC(=O)C1C(=O)NC23CCCC2C1c1ccccc1O3 (configuration not stated)	0.9	3	-2	2	1	12
Fc1ccc2c(c1)nnn2C1CCN(Cc2nnnn2C2CCCCC2)CC1	0.3	0	9	75*	0.2	67*
Cc1ccccc1NC1=NCC(C)S1 (configuration not stated)	0.9	6	5	5	0.9	10
CC(=O)c1c(C)[nH]c(C(=O)N2CCC3(CC2)OCCO3)c1C	0.5	-3	16	-1	1	54*
Cc1cccc(OCC(=O)N2CCN(Cc3ccncc3)CC2)c1	0.1	1	5	88*	0.1	92*
O=C(Cn1cnc2sc3c(c2c1=O)CCCC3)NCCC(=O)N1CCC2(CC1)OCCO2	.	-3	-6	.	.	.

Source: PubChem
